From PubChem BioAssay AID1117293 (Broad Institute, 2014)
Entries with a potency or affinity are not part of this list. Records with an inconclusive call do not appear. Calls of active or inactive are those of the source.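 The calls were made as follows: active = cytotoxic in every repeat run, with fitted half-maximal concentration at most twice the top tested dose; inconclusive = runs disagree, or flat partial drop, or poor curve fit; inactive = inactive in every run.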

Assay: embryonic kidney cell viability loss – CellTiter-Glo luminescence, dry powder, set 20, cytotoxicity control, dose response (AID 1117293)

## CC(=O)N1CCN(C(=O)C2(NC(=O)Nc3ccccc3C(F)(F)F)CCCCC2)CC1
  outcome: inactive

## O=S(=O)(Nc1cc(C(F)(F)F)ccc1N1CCCCC1)c1ccc(F)cc1
  outcome: inactive

## CC(=O)N1CCN(C(=O)C2(NC(=O)NC(C)(C)C)CCCCC2)CC1
  outcome: inactive

## COc1ccc(C(=O)Nc2cccc(C(F)(F)F)c2)cc1S(=O)(=O)O
  outcome: inactive

## CC(=O)N1CCN(C(=O)C2(NC(=O)Nc3ccc(C)cc3)CC2)CC1
  outcome: inactive

## CC(=O)N1CCN(C(=O)C2(NC(=O)Nc3cccc(C(F)(F)F)c3)CCCCC2)CC1
  outcome: inactive

## Cc1ccc(NC(=O)NC2(C(=O)N3CCN(c4ccccc4)CC3)CCCCC2)cc1
  outcome: inactive

## CC(=O)N1CCN(C(=O)C2(NC(=O)Nc3ccc(F)cc3)CCCCC2)CC1
  outcome: inactive

## COc1ccc(S(=O)(=O)Nc2cc(C(F)(F)F)ccc2N2CCCCC2)cc1
  outcome: inactive

## CC(=O)N1CCN(C(=O)C2CCCN2C(=O)Nc2ccc(C)cc2)CC1 (centres undefined)
  outcome: inactive

## COc1cccc(NC(=O)NC2(C(=O)N3CCN(C(C)=O)CC3)CCCCC2)c1
  outcome: inactive

## COc1ccc(C(=O)Nc2cc(C(F)(F)F)ccc2N2CCCC2)cc1S(=O)(=O)O
  outcome: inactive

## COc1ccc(C(=O)O)cc1S(=O)(=O)Nc1cc(C(F)(F)F)ccc1N(C)C
  outcome: inactive

## COc1ccc(C(=O)Nc2cc(C(F)(F)F)ccc2N2CCOCC2)cc1S(=O)(=O)O
  outcome: inactive

## CC(=O)N1CCN(C(=O)C2(NC(=O)Nc3ccc(C(C)C)cc3)CCCCC2)CC1
  outcome: inactive

## CC(=O)N1CCN(C(=O)C2(NC(=O)Nc3ccc(C(F)(F)F)cc3)CCCC2)CC1
  outcome: inactive

## O=S(=O)(Nc1cc(C(F)(F)F)ccc1N1CCCCC1)c1ccc(Cl)cc1
  outcome: inactive

## COc1ccc(C(=O)Nc2cc(C(F)(F)F)ccc2N2CCCCC2)cc1S(=O)(=O)O
  outcome: inactive

## COc1ccc(C(=O)O)cc1S(=O)(=O)Nc1cccc(N2CCCCC2)c1C(F)(F)F
  outcome: inactive

## Cc1ccc(NC(=O)NC2(C(=O)N3CCOCC3)CCCCC2)cc1
  outcome: inactive

## COc1ccc(C(=O)O)cc1S(=O)(=O)N1CCN(c2ccc(C(F)(F)F)cc2N)CC1
  outcome: inactive

## Cc1ccccc1S(=O)(=O)Nc1cc(C(F)(F)F)ccc1N1CCCCC1
  outcome: inactive

## CC(=O)N1CCN(C(=O)C(C)(C)NC(=O)Nc2ccc(C)cc2)CC1
  outcome: inactive

## CC(=O)N1CCN(C(=O)C2(NC(=O)Nc3ccc(F)cc3)CCCC2)CC1
  outcome: inactive
